# Measurements: PubChem BioAssay (EPA / NIEHS)
# “And” between values parts separate entries of the source, which are not always exact repeats. Equal values may be shown once. Records with an inconclusive call do not appear. Where a structure was tested more than once in an assay, its records may differ in their call. The source made the active and inactive calls. How the source made its calls, unless noted: active means hit-call score of the fitted dose curve at least 0.9, where 1 is the maximum; inconclusive means response in the unintended direction; inactive means score below 0.9.
# How the values were obtained:
# [1] = ATG_XTT_Cytotoxicity: Cytotoxicity Assessment in the Attagene TRANS-FACTORIAL HepG2 Assay (AID 2283584)
# Procedure, shortened: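 Cells: human HepG2, transiently transfected with MRTU reporter constructs. Exposure 24 h. Readout: XTT, cell number. Baseline/neg ctrl DMSO; loss-of-signal scored.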
# [2] = read-out: Transforming Growth Factor (TGFA), TGFA (gene 7039); test: LTEA_HepaRG_TGFA: Life Technologies and Expression Analysis (LTEA) Assay for Transforming Growth Factor (TGFA) using HepaRG (AID 2283532; active means hit-call score of the fitted dose curve at least 0.9, where 1 is the maximum; inactive means score below 0.9); conditions: mRNA level, 48 h; actives raise or lower the signal
# Procedure, shortened: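 Gene expression of TGFA was quantified by qRT-PCR after human HepaRG cells were treated for 48 h with test chemicals (eight concentrations, highest 100 uM, 0.5% DMSO). Activity in either direction was fitted relative to DMSO.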
# [3] = read-out: Transforming Growth Factor (TGFB1), TGFB1 (gene 7040); test: LTEA_HepaRG_TGFB1: Life Technologies and Expression Analysis (LTEA) Assay for Transforming Growth Factor (TGFB1) Transporter using HepaRG (AID 2283533; active means hit-call score of the fitted dose curve at least 0.9, where 1 is the maximum; inactive means score below 0.9); conditions: mRNA level, 48 h; actives raise or lower the signal
# Procedure, shortened: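 HepaRG, 48 h post-plating, switched to serum-free induction medium; chemicals 100 uM top, half-log, 8 pts, 0.5% DMSO, dup; 48 h exposure; RNA → Fluidigm TaqMan qRT-PCR; norm ACTB/GAPDH/POLR2A; bidirectional fit vs DMSO.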
# [4] = read-out: TIMP1, TIMP1 (gene 7076); test: LTEA_HepaRG_TIMP1: Life Technologies and Expression Analysis (LTEA) Assay for TIMP1 using HepaRG (AID 2283534; active means hit-call score of the fitted dose curve at least 0.9, where 1 is the maximum; inactive means score below 0.9;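 further: TaqMan qRT-PCR signal normalized to ACTB GAPDH and POLR2A housekeeping genes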); conditions: mRNA level, 48 h; actives raise or lower the signal
# Procedure, shortened: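 Readout is TIMP1 mRNA level measured by qRT-PCR and normalized to three housekeeping genes. Human HepaRG cells were treated for 48 h in duplicate at eight concentrations up to 100 uM (0.5% DMSO); gain or loss fitted against DMSO.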
# [5] = read-out: Tumor necrosis factor receptor 1 (TNFRSF1A), TNFRSF1A (gene 7132); test: LTEA_HepaRG_TNFRSF1A: Life Technologies and Expression Analysis (LTEA) Assay for Tumor necrosis factor receptor 1 (TNFRSF1A) using HepaRG (AID 2283535; active means hit-call score of the fitted dose curve at least 0.9, where 1 is the maximum; inactive means score below 0.9); conditions: mRNA level, 48 h; actives raise or lower the signal
# Procedure, shortened: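 Read-out is TNFRSF1A transcript level by TaqMan qRT-PCR, normalized to three housekeeping genes, scored as gain or loss of signal versus 0.5% DMSO. Human HepaRG cells received test chemicals for 48 h at up to 100 uM (half-log series).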
# [6] = read-out: Thyroid Hormone Responsive (THRSP), THRSP (gene 7069); test: LTEA_HepaRG_THRSP: Life Technologies and Expression Analysis (LTEA) Assay for Thyroid Hormone Responsive (THRSP) using HepaRG (AID 2283536; active means hit-call score of the fitted dose curve at least 0.9, where 1 is the maximum; inactive means score below 0.9); conditions: mRNA level, 48 h; actives raise or lower the signal
# Procedure, shortened: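 Cell model: human HepaRG, approx. 100,000 cells/well, 0.5% DMSO vehicle. Exposure lasts 48 h; phenobarbital 1 mM serves as induction positive control. Gene expression is measured by qRT-PCR against three endogenous control genes.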
# [7] = read-out: Cellular tumor antigen p53 (Homo sapiens) (UniProt P04637); test: LTEA_HepaRG_TP53: Life Technologies and Expression Analysis (LTEA) Assay for Tumor Protein P53 (TP53) using HepaRG (AID 2283537; active means hit-call score of the fitted dose curve at least 0.9, where 1 is the maximum; inactive means score below 0.9); conditions: mRNA level, 48 h; actives raise or lower the signal
# Procedure, shortened: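 Gain or loss of TP53 mRNA signal is scored relative to 0.5% DMSO after 48 h chemical treatment of HepaRG liver cells, tested in duplicate at eight half-log concentrations up to 100 uM.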
# [8] = read-out: UDP glucuronosyltransferase (UGT1A1), UGT1A1 (gene 54658); test: LTEA_HepaRG_UGT1A1: Life Technologies and Expression Analysis (LTEA) Assay for UDP glucuronosyltransferase (UGT1A1) using HepaRG (AID 2283538; active means hit-call score of the fitted dose curve at least 0.9, where 1 is the maximum; inactive means score below 0.9); conditions: mRNA level, 48 h; actives raise or lower the signal
# Procedure, shortened: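 mRNA induction or loss of UGT1A1, by TaqMan qRT-PCR, in duplicate HepaRG wells after 48 h exposure to half-log dilutions topping at 100 uM; DMSO (0.5%) served as baseline.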
# [9] = read-out: UDP glucuronosyltransferase (UGT1A6), UGT1A6 (gene 54578); test: LTEA_HepaRG_UGT1A6: Life Technologies and Expression Analysis (LTEA) Assay for UDP glucuronosyltransferase (UGT1A6) using HepaRG (AID 2283539; active means hit-call score of the fitted dose curve at least 0.9, where 1 is the maximum; inactive means score below 0.9); conditions: mRNA level, 48 h; actives raise or lower the signal
# Procedure, shortened: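 HepaRG, 48 h post-plating switch to serum-free induction medium; chemical 48 h, 100 uM top, half-log x8, duplicate, 0.5% DMSO. Phenobarbital 1mM induction control. UGT1A6 mRNA by TaqMan qRT-PCR; gain/loss fit vs DMSO.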
# [10] = read-out: X-box binding protein 1 (XBP1), XBP1 (gene 7494); test: LTEA_HepaRG_XBP1: Life Technologies and Expression Analysis (LTEA) Assay for X-box binding protein 1 (XBP1) using HepaRG (AID 2283540; active means hit-call score of the fitted dose curve at least 0.9, where 1 is the maximum; inactive means score below 0.9); conditions: mRNA level, 48 h; actives raise or lower the signal
# Procedure, shortened: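 Transcript levels of XBP1, measured by qRT-PCR and normalised to three housekeeping genes, were fitted bidirectionally relative to 0.5% DMSO controls. Human HepaRG cells received eight-point half-log dilutions from 100 uM for 48 h.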
# [11] = LTEA_HepaRG_LDH_cytotoxicity: Cytotoxicity Assessment in the Life Technologies and Expression Analysis (LTEA) Assay (AID 2283563)
# Procedure, shortened: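 Cells were thawed and plated for 48 h. Medium was then replaced with serum-free induction medium. Chemicals (8 half-log points, maximum 100 uM, 0.5% DMSO) were added in duplicate for 48 h, after which spent medium was assayed for LDH.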
# [12] = TOX21_p53_BLA_p2_viability: Viability Assessment in the Tox21 HCT-116 p53 Agonism Beta-lactamase Assay, Phase 2 (AID 2283591);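 further: compound exposure lasted 16 h at 37 °C; actives lower the ATP signal meaning cytotoxicity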
# Procedure, shortened: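 HCT-116 p53-bla cells (4000/well) rested 5 h at 37C, then received compounds in DMSO (217-fold dilution) for 16 h at 37C, 5% CO2. After the CCF4 read, CellTiter-Glo was added; ATP luminescence was read after 30 min at room temperature.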
# [13] = molecular target: Cellular tumor antigen p53 (Homo sapiens) (UniProt P04637); test: TOX21_p53_BLA_p2_ratio: Tox21 HCT-116 p53 Agonism Beta-lactamase Assay, Ratio, Phase 2 (AID 2283592)
# Procedure, shortened: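 Plated HCT116 p53-bla cells (4000/well) received compound after 5 h, then 16 h at 37C/5% CO2. CCF4-AM added, 2 h RT. Ratio of 460 to 530 nm emission taken as the p53 reporter signal.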
# [14] = TOX21_p53_BLA_p3_viability: Viability Assessment in the Tox21 HCT-116 p53 Agonism Beta-lactamase Assay, Phase 3 (AID 2283593);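 further: cells exposed to compound for 16 h before reading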
# Procedure, shortened: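 HCT-116 cells (4000/well) rested 5 h at 37C, then got DMSO compounds by pin tool (217-fold dilution) for 16 h at 37C, 5% CO2. After the bla read, CellTiter-Glo was added and luminescence read at 30 min, room temperature.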
# [15] = molecular target: Cellular tumor antigen p53 (Homo sapiens) (UniProt P04637); test: TOX21_p53_BLA_p3_ratio: Tox21 HCT-116 p53 Agonism Beta-lactamase Assay, Ratio, Phase 3 (AID 2283596)
# Procedure, shortened: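 Cells were seeded at 4000/well, rested 5 h at 37C, then dosed with DMSO compound solutions (217-fold dilution) for 16 h. CCF4-AM substrate was loaded for 2 h at room temperature, and the 460/530 nm emission ratio was fitted for gain of signal versus DMSO.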
# [16] = TOX21_p53_BLA_p4_viability: Viability Assessment in the Tox21 HCT-116 p53 Agonism Beta-lactamase Assay, Phase 4 (AID 2283597);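 further: hits lower the luminescence signal meaning cytotoxicity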
# Procedure, shortened: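 Readout: ATP luminescence (CellTiter-Glo), measured 30 min after reagent addition at RT. The reagent followed a 2 h CCF4-AM incubation, and the cells had been exposed to compound for 16 h at 37C.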
# [17] = molecular target: Cellular tumor antigen p53 (Homo sapiens) (UniProt P04637); test: TOX21_p53_BLA_p5_ratio: Tox21 HCT-116 p53 Agonism Beta-lactamase Assay, Ratio, Phase 5 (AID 2283599)
# Procedure, shortened: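 HCT-116 cells carrying a p53-inducible beta-lactamase reporter were seeded at 4000 cells/well and dosed after 5 h with compound in DMSO (217-fold dilution). After 16 h at 37C, CCF4-AM substrate was added for 2 h, and the 460/530 nm emission ratio was scored as gain-of-signal versus DMSO.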
# [18] = TOX21_p53_BLA_p5_viability: Viability Assessment in the Tox21 HCT-116 p53 Agonism Beta-lactamase Assay, Phase 5 (AID 2283600)
# Procedure, shortened: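 Workflow: seed 4000 cells per well, wait 5 h, add compounds (DMSO, 217-fold dilution), incubate 16 h, load CCF4-AM 2 h, add CellTiter-Glo, read luminescence after 30 min.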
# [19] = molecular target: Cellular tumor antigen p53 (Homo sapiens) (UniProt P04637); test: TOX21_p53_BLA_p4_ratio: Tox21 HCT-116 p53 Agonism Beta-lactamase Assay, Ratio, Phase 4 (AID 2283601)
# Procedure, shortened: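 HCT116 cells carrying an inducible beta-lactamase reporter were plated at 4000 cells/well, rested 5 h, then exposed to compounds in DMSO (217-fold dilution) for 16 h at 37C. CCF4-AM substrate was loaded 2 h at room temperature; 460/530 nm emission ratio scored gain-of-signal versus DMSO.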
# [20] = Tanguay_ZF_120hpf_MORT_legacy: (Legacy) Oregon State University Tanguay Lab 120 Hour Post-fertilization zebrafish Assay for Mortality (AID 2283633)
# Procedure, shortened: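 5D WT zebrafish, chorion removed 4 hpf; 1 embryo/well from 6 hpf; static exposure to 120 hpf, 28C, dark, sealed. Final DMSO 0.64%. Readout: binary mortality, brightfield, 24 + 120 hpf; DMSO as negative control.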
# Chain of Cellular tumor antigen p53 (Homo sapiens) (P04637 whole entry, looked up): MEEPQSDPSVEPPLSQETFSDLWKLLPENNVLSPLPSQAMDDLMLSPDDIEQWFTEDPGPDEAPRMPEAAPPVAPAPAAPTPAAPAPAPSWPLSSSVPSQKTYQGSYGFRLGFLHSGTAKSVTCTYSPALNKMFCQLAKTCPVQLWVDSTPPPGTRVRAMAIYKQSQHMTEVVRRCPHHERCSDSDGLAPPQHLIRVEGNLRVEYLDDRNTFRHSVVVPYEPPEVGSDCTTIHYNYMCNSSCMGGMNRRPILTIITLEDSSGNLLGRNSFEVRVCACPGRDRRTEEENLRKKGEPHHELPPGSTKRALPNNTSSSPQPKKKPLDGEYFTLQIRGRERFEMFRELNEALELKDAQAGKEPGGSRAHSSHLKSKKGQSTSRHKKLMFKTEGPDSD
smiles,measurement,setting,value
CCCCCCCC/C=C\CCCCCCCC(=O)OCC,outcome,[1],inactive
CC/C=C\CC/C=C/CO,outcome,[1],inactive
CCCCCCOCCOCCO,outcome,[1],inactive
CCNCCO,outcome,[1],inactive
C=CC(=C)CCCC(C)(C)OC(C)=O,outcome,[1],inactive
O=C1OC(=O)c2c(Br)c(Br)c(Br)c(Br)c21,outcome,[1],inactive
CCCCCCC(C)Nc1ccc(Nc2ccccc2)cc1 (stereo not drawn),outcome,[1],inactive
CC(C)(N=C=O)c1cccc(C(C)(C)N=C=O)c1,outcome,[1],inactive
BrCc1cccc(Oc2ccccc2)c1,outcome,[1],inactive
CS(=O)(=O)OCCCCOS(C)(=O)=O,outcome,[2],inactive
same,outcome,[3],inactive
same,outcome,[4],inactive
same,outcome,[5],inactive
same,outcome,[6],inactive
same,outcome,[7],inactive
same,outcome,[8],inactive
same,outcome,[9],inactive
same,outcome,[10],inactive
same,outcome,[11],inactive
same,outcome,[1],inactive
same,outcome,[12],inactive
same,outcome,[13],inactive
same,AC50,[14],0.0231 nM (active)
same,outcome,[14],inactive
same,outcome,[15],inactive
same,outcome,[16],inactive
same,outcome,[17],inactive
same,outcome,[18],inactive
same,outcome,[19],inactive
same,outcome,[20],inactive
COc1cccc(OC)c1O,outcome,[1],inactive
O=C(c1ccccc1)C(O)c1ccccc1 (stereo not drawn),outcome,[1],inactive
COc1cc(C(C)C)ccc1C,outcome,[1],inactive
Clc1cc(Cl)c(-c2c(Cl)c(Cl)cc(Cl)c2Cl)cc1Cl,outcome,[1],inactive
COc1ccc(COC(C)=O)cc1,outcome,[1],inactive
OC[C@H]1O[C@@H]2O[C@H]3[C@H](O)[C@@H](O)[C@@H](O[C@H]4[C@H](O)[C@@H](O)[C@@H](O[C@H]5[C@H](O)[C@@H](O)[C@@H](O[C@H]6[C@H](O)[C@@H](O)[C@@H](O[C@H]7[C@H](O)[C@@H](O)[C@@H](O[C@H]8[C@H](O)[C@@H](O)[C@@H](O[C@H]9[C@H](O)[C@@H](O)[C@@H](O[C@H]1[C@H](O)[C@H]2O)O[C@@H]9CO)O[C@@H]8CO)O[C@@H]7CO)O[C@@H]6CO)O[C@@H]5CO)O[C@@H]4CO)O[C@@H]3CO,outcome,[1],inactive
CN(C)c1ccncc1,outcome,[1],inactive
C=Cc1ccncc1,outcome,[1],inactive
CC=Cc1ccc(OCC)c(O)c1,outcome,[1],inactive
CCCCC(CC)COC(C)=O (stereo not drawn),outcome,[1],inactive
NCc1ccco1,outcome,[1],inactive
Nc1c(S(=O)(=O)O)cc(Br)c2c1C(=O)c1ccccc1C2=O,outcome,[1],inactive
CC1=C(Br)C(=O)C(Br)=C/C1=C(/c1ccccc1S(=O)(=O)O)c1cc(Br)c(O)c(Br)c1C,outcome,[1],inactive
COc1cc(Cl)c(OC)cc1N,outcome,[1],inactive
CCCCCCCCCC(=O)OC,outcome,[1],inactive
CCCCCCC(=O)c1ccccc1,outcome,[1],inactive
Nc1ccc(Cl)c([N+](=O)[O-])c1,outcome,[1],inactive
CN(c1nccc(=O)[nH]1)C1CCN(c2nc3ccccc3n2Cc2ccc(F)cc2)CC1,outcome,[1],inactive
CCCCCCCCCCCCS(=O)(=O)Cl,outcome,[1],inactive
O=C(Nc1ccc([N+](=O)[O-])cc1)Nc1ccc([N+](=O)[O-])cc1 (tested in a mixture with another compound),outcome,[1],inactive
CCCC(O)C(O)CO (stereo not drawn),outcome,[1],inactive
Nc1ccc2cc(S(=O)(=O)O)cc(O)c2c1N=Nc1ccccc1C(F)(F)F,outcome,[1],inactive
ClC(c1ccccc1)(c1ccccc1)c1ccccc1,outcome,[1],inactive
CC(C)=CCCC(C)CC(=O)O (stereo not drawn),outcome,[1],inactive
CC(=O)O[C@@H]1C[C@@H]2CC[C@@]1(C)C2(C)C,outcome,[1],inactive
COc1cc([C@@H]2c3cc4c(cc3[C@@H](O[C@@H]3O[C@@H]5CO[C@@H](C)O[C@H]5[C@H](O)[C@H]3O)[C@H]3COC(=O)[C@H]23)OCO4)cc(OC)c1O,outcome,[1],inactive
same,outcome,[12],inactive
same,AC50,[13],1.36 µM (active) and 3.57 µM (active)
same,outcome,[14],inactive
same,AC50,[15],852 nM (active) and 3.18 µM (active)
same,outcome,[16],inactive
same,AC50,[17],2.56 µM (active) and 4.83 µM (active)
same,outcome,[18],inactive
same,AC50,[19],6.18 µM (active) and 1.98 µM (active)
Cc1[nH]c(=O)c(C#N)cc1-c1ccncc1,outcome,[1],inactive
same,outcome,[12],inactive
same,outcome,[13],inactive
same,outcome,[14],inactive
same,outcome,[15],inactive
same,outcome,[16],inactive
same,outcome,[17],inactive
same,outcome,[18],inactive
same,outcome,[19],inactive
